High-throughput results deposited in PubChem by National Center for Advancing Translational Sciences (NCATS).
An excerpt weighted towards active compounds, which were near 11% of everything screened.
HPGD inh: qHTS Assay for Inhibitors of HPGD (15-Hydroxyprostaglandin Dehydrogenase). 15-hydroxyprostaglandin dehydrogenase [NAD(+)] (Homo sapiens), P15428. Potency, µM, for inactives: top-dose activity change, negative = inhibition, usual class: inhibitors. actives 4.3% (n = 150,000). purified HPGD, NADH fluorescence kinetic, PGE2 substrate; note: potency is the fitted concentration of half-maximal effect
Target sequence (P15428 whole entry, looked up): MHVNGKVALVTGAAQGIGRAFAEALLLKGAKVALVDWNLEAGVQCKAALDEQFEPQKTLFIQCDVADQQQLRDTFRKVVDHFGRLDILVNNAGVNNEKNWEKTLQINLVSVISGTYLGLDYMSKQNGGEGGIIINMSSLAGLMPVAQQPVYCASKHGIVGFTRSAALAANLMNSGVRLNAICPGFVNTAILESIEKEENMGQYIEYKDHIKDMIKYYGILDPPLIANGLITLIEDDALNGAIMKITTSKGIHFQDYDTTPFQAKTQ
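NADH formation kinetics: reaction with 30 uM PGE2 and 1 mM NAD+ (final), 20 nM enzyme, Tris-HCl pH 8 with Tween 20, after 15 min compound preincubation at room temperature. Fluorescence change, last versus first of five reads.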
PNC inhibitor: High Content Assay for Compounds that inhibit the Assembly of the Perinucleolar Compartment; PC3M PTB-GFP, PNC prevalence imaging, 16 h; active compounds read low; activity change (PNC), negative = inhibition, % at 10 µM; actives 3.1% (n = 140,000); AID 2417, 2010;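 active = readout at or below -70, meaning at least 70% loss of cells showing the perinucleolar compartment, a nuclear body marking cancer cells; inconclusive = readout between -30 and a set limit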;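 note: plate controls were DMSO wells for no effect and camptothecin positive control wells for full effect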
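PC3M cells stably expressing PTB-GFP, 750–1000 cells/well, treated 16 h at 37 °C with compound (23 nl of library stock), in duplicate. After paraformaldehyde fixation and Hoechst stain, imaged at 20x; PNC prevalence scored by image analysis.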
IMPase inh: qHTS Assay for Identifying the Cell-Membrane Permeable IMPase Inhibitors | inhibition (IP1 accumulation), % at 46.1 µM | 120,000 tested, under 10 active | Inositol monophosphatase 1 (Rattus norvegicus), P97697 | CHO-M1 cells, IP1 accumulation, HTRF TR-FRET ratio; active = well fitted curve in the direction sought with a large enough effect in the signal ratio, not every such curve was filed as active; inconclusive = small, poorly fitted or top-dose-only effect, or a change in a side signal; inactive = no such curve, though single readings can be large or run the other way; the % refers to the signal ratio;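 note: cells stimulated with carbachol in lithium chloride buffer; plate controls were DMSO basal wells for no effect and reference inhibitor wells for full effect; higher means more IMPase inhibition seen as more IP1 and lower FRET ratio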
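The IP-One HTRF competitive assay in carbachol-stimulated CHO-M1 cells quantifies cellular IP1. Compounds spanned up to 46 uM final, and activity is expressed as AC50 from concentration-response fits of the ratio and donor data.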
ALDH1A1 block: qHTS Assay for Inhibitors of Aldehyde Dehydrogenase 1 (ALDH1A1); Potency, µM (doses to about 75.3 µM), without a hit: at the highest dose activity, negative = inhibition, usual class: inhibitors; actives 7.3% (n = 220,000); Purified ALDH1A1, NADH fluorescence, propionaldehyde substrate;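 note: potency is the fitted concentration of half-maximal effect; plate controls were no enzyme wells and a reference inhibitor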
Target sequence (P00352 whole entry, looked up): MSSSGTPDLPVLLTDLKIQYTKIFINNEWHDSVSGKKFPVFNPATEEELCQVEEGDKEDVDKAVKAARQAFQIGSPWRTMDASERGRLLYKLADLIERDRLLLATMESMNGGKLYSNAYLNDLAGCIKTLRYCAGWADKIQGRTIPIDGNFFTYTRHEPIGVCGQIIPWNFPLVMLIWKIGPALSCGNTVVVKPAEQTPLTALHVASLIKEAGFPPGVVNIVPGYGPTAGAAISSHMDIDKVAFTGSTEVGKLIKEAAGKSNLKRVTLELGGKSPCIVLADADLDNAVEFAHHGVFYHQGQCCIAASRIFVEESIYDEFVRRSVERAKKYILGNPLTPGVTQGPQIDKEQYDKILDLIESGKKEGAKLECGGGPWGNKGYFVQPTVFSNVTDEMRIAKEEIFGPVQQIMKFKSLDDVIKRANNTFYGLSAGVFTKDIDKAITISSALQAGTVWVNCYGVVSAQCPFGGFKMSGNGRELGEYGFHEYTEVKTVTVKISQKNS
12-hLO inh: qHTS Assay for Inhibitors of 12-hLO (12-human lipoxygenase); Polyunsaturated fatty acid lipoxygenase ALOX12 (Homo sapiens), P18054; purified 12-hLO, xylenol orange hydroperoxide absorbance; Potency, µM (titrated, usually from 57.1 µM), inactives show at the highest dose activity change, negative = inhibition, actives largely listed as inhibitors; actives 0.12% (n = 150,000); AID 1452, 2008; active = well fitted curve in the direction sought with a large enough effect; inconclusive = small, poorly fitted or top-dose-only effect, or another doubt; inactive = no such curve, though single readings can be large; an effect the other way counts as inactive or inconclusive; note: potency is the fitted concentration of half-maximal effect; nearly all actives have a fitted effect of over 55% in size
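150 nM 12hLO, 25 mM Hepes pH 7.0 + 0.01% Triton X-100; cpd preinc 15 min RT; 40 uM arachidonic acid, 30 min RT; Fe-XO 30 min; A573/A405 ratio as read-out.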
IMPase Li inh: qHTS Assay for Identifying the Cell-Membrane Permeable IMPase Inhibitors: Potentiation with Lithium. CHO-M1 cells, IP1 TR-FRET (IP-One), carbachol + lithium. Potency, µM (highest dose often 59.4 µM), without a hit: top-dose activity, negative = IMPase inhibition, actives largely listed as inhibitors. actives 0.35% (n = 210,000); active = well fitted curve in the direction sought with a large enough effect; inconclusive = small, poorly fitted or top-dose-only effect, or another doubt; inactive = no such curve, though single readings can be large; an effect the other way counts as inactive or inconclusive;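 note: IP1 builds up when IMPase is blocked and the TR-FRET signal falls; potency is the fitted concentration of half-maximal effect; plate controls were basal vehicle for no effect and high inhibitor control for full effect; nearly all actives have a fitted effect of over 50% in size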
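Steps: plate 2000 CHO-M1 cells per well and culture 16–30 h; add compound and lithium; incubate 30 min, 37C; add d2-IP1 tracer and Eu cryptate anti-IP1 antibody in lysis buffer; read after 10 min at room temperature.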
Numbers without * were called inactive; ! = not active in a repeat; [ ] = another dose, or the depositor's remark. Unless noted, calls come from the whole dose curve; as a rule, active = well fitted inhibition curve with a large enough effect (not every such curve was filed as active); inconclusive = small, poorly fitted or top-dose-only effect, or another doubt; inactive = no such curve, though single readings can be large or run the other way. Unless noted, % is set by controls: 0 for no effect and ±100 for the full control effect.

What do the screens show for `CN(C)c1ncc2nc(-c3cc(F)cc(F)c3)c(=O)n(C3CC3)c2n1`?
ALDH1A1 block: inconclusive; IMPase Li inh: -1.4%

How did CCOc1cc(/C=N/NC(=O)C(=O)N2CCCC2)ccc1O do in these assays?
ALDH1A1 block: -0.2%; IMPase Li inh: 4.3%

How did COc1ccc(NC(=O)N2CC3(CCN(C(=O)c4csnn4)CC3)C2)cc1 do in these assays?
HPGD inh: -6.8%; ALDH1A1 block: -6.2%; 12-hLO inh: 4.7%; IMPase Li inh: 5.0%

How did O=C1CC(N2CCCCC2)C(=O)N1c1ccccc1 (configuration not stated) do in these assays?
HPGD inh: -9.7%; PNC inhibitor: -100.0*; IMPase inh: 7.5; ALDH1A1 block: inconclusive; 12-hLO inh: -1.9%; IMPase Li inh: 4.1%

Results for Cn1ccnc1SCC(=O)c1ccc(Br)cc1 ?
HPGD inh: inconclusive; PNC inhibitor: 18.9; IMPase inh: 7.4; ALDH1A1 block: 3.55µM*; 12-hLO inh: inconclusive; IMPase Li inh: -9.9%[38.3 µM]

Results for CCCCCCCCCCCCCCCCCCNC(=O)OC[C@@H](COP(=O)([O-])OCC[n+]1ccsc1)OC ?
IMPase inh: 1.1; 12-hLO inh: 2.0%

Results for NC(=O)N/N=C/c1ccc(N2CCOCC2)s1 ?
HPGD inh: -15.5%; PNC inhibitor: inconclusive; ALDH1A1 block: inconclusive; 12-hLO inh: -16.3%; IMPase Li inh: 23.2%

How did Cc1nc2ccccc2nc(C)c1=NO do in these assays?
HPGD inh: -23.9%; PNC inhibitor: -2.3; IMPase inh: 7.9; ALDH1A1 block: 22.4µM*; 12-hLO inh: -0.8%; IMPase Li inh: 7.5%[38.3 µM]

Results for CC(C)Nc1c([N+](=O)[O-])c(=O)oc2ccccc12 ?
ALDH1A1 block: 3.3%; IMPase Li inh: -0.3%

Results for O=S1(=O)c2ccccc2N=NN1Cc1ccc(Cl)cc1 ?
HPGD inh: 28.2µM*; PNC inhibitor: 8.2; IMPase inh: 1.3; ALDH1A1 block: 2.38µM*; 12-hLO inh: -24.6%; IMPase Li inh: 30.8%[38.3 µM]

How did Nc1ncnc2c1ncn2[C@@H]1O[C@H](CO)[C@H](O)[C@H]1O do in these assays?
HPGD inh: -11.4%; ALDH1A1 block: 1.3%; IMPase Li inh: 7.2%

Results for C#CCOc1c(Br)cc(C2C(C(=O)OC)=C(C)NC3=C2C(=O)c2ccccc23)cc1OCC (configuration not stated) ?
IMPase inh: -3.5

What do the screens show for `CCc1c(C)sc(NC(=O)C2CCCO2)c1C#N` (configuration not stated)?
HPGD inh: 28.2µM*; PNC inhibitor: -26.1; IMPase inh: -6.8; ALDH1A1 block: 15.8µM*; 12-hLO inh: -8.1%; IMPase Li inh: -3.1%

What do the screens show for `Cc1ccc(-c2n[nH]c(=S)n2/N=C/c2cccn2C)cc1`?
HPGD inh: 8.91µM*; PNC inhibitor: 23.7; IMPase inh: 2.1; ALDH1A1 block: -16.2%; 12-hLO inh: -6.0%; IMPase Li inh: -5.8%[38.3 µM]

How did CCCn1c(-c2ccc(F)cc2)nc2c(NCC3CCN(C)CC3)nc(C)nc21 do in these assays?
HPGD inh: inconclusive; ALDH1A1 block: inconclusive; 12-hLO inh: 8.9%; IMPase Li inh: 2.5%

How did CC1=CC(=O)C2C(C)(C)CCC[C@@]2(C)[C@@]1(O)CCc1ccoc1 (some centres not stated) do in these assays?
HPGD inh: -8.5%; ALDH1A1 block: inconclusive; 12-hLO inh: -2.4%; IMPase Li inh: 6.1%

What do the screens show for `COc1ccc(S(=O)(=O)N2CCN(CCC(=O)Nc3ccccc3F)CC2)cc1`?
HPGD inh: -11.3%; PNC inhibitor: -7.7; IMPase inh: 1.6; ALDH1A1 block: 1.12µM*; 12-hLO inh: 4.6%; IMPase Li inh: 34.8%[38.3 µM]

What do the screens show for `Oc1ccc(N2CCN(c3ncnc4sc(-c5ccccc5)cc34)CC2)cc1`?
ALDH1A1 block: 25.1µM*; IMPase Li inh: 3.7%

What do the screens show for `Cc1ccc(CNC(=O)C2COc3ccccc3O2)cc1` (configuration not stated)?
ALDH1A1 block: inconclusive; IMPase Li inh: 8.0%

Results for COc1cccc(C(=O)NCCC2=CCCCC2)c1 ?
HPGD inh: 14.1µM*; PNC inhibitor: -18.4; IMPase inh: 2.6; ALDH1A1 block: inconclusive; 12-hLO inh: 8.5%; IMPase Li inh: 30.7%[38.3 µM]

What do the screens show for `NCC1CCCCC1CC(=O)O` (configuration not stated)?
HPGD inh: -5.0%; ALDH1A1 block: 11.6%; 12-hLO inh: -0.9%; IMPase Li inh: 17.5%

Results for NS(=O)(=O)c1ccc(CCNCC(=O)N2CCC(Cc3ccccc3)CC2)cc1 ?
ALDH1A1 block: 10µM*

What do the screens show for `O=C(O)c1ccccc1`?
HPGD inh: -4.8%; ALDH1A1 block: -1.4%; 12-hLO inh: 0.7%; IMPase Li inh: -10.4%

What do the screens show for `CS(=O)(=O)c1ccc2c(c1)sc1nc(=O)c(/C=C3/C=CC(=O)C(O)=C3)c(N)n12`?
ALDH1A1 block: 12.6µM*

Results for CCOC(=O)c1sc(S(C)=O)c2c1CCc1conc1-2 (configuration not stated) ?
ALDH1A1 block: 4.47µM*
